# Targets with the largest changes are over-represented here; the source holds about 21,000 in all.
# Compound: Cc1cc(ccc1-c1ccccc1)C(=O)N1CCCN(CC1)C(=O)CCl [compound 10]
# Assay: probe-labelled cysteine peptide fold change vs DMSO (competition) (log2 fold change); higher = less target engagement (more negative = stronger competition)
# Settings: THP-1, incubation time: 4 h
# 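Note: competitive profiling in live THP-1 cells: cysteine peptides tagged with an iodoacetamide desthiobiotin (IA-DTB) probe, intensity after compound treatment relative to DMSO-treated cells.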
# Chain of UniProt Q8NCE2 (Q8NCE2 whole entry, looked up): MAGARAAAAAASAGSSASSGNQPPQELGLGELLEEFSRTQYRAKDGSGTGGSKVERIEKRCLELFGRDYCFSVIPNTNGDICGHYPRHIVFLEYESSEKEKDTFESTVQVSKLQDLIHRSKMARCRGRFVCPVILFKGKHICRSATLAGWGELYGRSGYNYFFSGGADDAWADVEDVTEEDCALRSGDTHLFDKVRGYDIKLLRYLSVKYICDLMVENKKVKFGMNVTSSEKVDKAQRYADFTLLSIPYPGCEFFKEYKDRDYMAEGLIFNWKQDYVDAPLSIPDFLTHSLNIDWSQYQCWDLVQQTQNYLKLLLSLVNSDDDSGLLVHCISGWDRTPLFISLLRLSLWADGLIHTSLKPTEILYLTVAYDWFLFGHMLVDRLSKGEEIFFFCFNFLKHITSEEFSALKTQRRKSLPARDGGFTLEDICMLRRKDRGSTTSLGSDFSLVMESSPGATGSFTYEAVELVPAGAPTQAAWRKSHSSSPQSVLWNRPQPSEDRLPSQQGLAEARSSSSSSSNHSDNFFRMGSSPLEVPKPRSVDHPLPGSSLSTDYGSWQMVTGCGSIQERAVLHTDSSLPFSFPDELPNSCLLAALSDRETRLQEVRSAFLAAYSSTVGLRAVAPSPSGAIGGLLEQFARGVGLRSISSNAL
# Chain of UniProt Q9BU76 (Q9BU76 whole entry, looked up): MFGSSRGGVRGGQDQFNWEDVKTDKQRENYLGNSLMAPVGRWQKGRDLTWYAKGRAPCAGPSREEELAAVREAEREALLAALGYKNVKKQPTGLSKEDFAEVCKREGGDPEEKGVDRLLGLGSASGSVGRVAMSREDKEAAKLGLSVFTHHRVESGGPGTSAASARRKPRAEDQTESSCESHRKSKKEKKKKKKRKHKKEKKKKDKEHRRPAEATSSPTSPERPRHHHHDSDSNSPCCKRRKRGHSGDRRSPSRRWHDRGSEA
# Chain of UniProt Q92918 (Q92918 whole entry, looked up): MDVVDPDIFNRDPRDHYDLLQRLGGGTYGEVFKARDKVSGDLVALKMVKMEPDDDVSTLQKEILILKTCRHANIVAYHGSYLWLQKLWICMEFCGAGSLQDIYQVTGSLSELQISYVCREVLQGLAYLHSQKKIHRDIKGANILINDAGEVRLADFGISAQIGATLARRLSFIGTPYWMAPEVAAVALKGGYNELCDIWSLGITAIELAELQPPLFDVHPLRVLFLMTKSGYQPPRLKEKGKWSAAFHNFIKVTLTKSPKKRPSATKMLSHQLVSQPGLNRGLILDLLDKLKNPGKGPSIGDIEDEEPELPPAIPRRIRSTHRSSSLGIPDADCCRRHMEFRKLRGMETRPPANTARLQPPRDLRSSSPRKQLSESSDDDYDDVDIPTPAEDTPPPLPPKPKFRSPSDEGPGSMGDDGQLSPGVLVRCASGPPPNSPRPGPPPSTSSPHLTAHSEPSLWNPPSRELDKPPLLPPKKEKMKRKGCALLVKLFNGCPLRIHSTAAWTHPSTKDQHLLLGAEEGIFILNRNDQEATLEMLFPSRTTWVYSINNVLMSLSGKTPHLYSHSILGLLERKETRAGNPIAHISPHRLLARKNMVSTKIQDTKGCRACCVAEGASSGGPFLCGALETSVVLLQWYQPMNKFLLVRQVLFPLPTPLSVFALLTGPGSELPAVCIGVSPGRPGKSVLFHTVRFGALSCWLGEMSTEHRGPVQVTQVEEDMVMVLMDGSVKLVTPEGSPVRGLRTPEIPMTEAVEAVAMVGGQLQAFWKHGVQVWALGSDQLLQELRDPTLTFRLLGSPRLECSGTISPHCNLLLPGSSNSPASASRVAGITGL
# Chain of UniProt Q96L50 (Q96L50 whole entry, looked up): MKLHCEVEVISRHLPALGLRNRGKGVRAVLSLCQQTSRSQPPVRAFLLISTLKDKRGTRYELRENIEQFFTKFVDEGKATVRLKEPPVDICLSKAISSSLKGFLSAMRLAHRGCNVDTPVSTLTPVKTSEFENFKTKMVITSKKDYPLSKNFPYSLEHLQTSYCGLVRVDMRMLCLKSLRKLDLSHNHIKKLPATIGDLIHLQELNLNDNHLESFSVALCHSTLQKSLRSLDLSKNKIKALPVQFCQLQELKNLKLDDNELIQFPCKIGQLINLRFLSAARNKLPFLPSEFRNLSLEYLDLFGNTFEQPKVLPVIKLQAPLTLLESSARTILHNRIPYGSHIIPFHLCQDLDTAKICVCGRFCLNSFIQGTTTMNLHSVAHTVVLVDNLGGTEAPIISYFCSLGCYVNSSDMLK
# Chain of UniProt P52564 (P52564 whole entry, looked up): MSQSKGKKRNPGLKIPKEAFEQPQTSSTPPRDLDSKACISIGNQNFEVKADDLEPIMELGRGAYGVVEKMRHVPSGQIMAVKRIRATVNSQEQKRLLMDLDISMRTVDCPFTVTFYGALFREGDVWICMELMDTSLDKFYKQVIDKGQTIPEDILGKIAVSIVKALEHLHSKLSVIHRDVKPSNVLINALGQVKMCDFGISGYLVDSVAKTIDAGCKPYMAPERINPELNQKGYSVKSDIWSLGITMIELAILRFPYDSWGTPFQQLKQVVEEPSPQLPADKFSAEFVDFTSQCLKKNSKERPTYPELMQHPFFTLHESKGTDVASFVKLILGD
# Chain of UniProt P11586 (P11586 whole entry, looked up): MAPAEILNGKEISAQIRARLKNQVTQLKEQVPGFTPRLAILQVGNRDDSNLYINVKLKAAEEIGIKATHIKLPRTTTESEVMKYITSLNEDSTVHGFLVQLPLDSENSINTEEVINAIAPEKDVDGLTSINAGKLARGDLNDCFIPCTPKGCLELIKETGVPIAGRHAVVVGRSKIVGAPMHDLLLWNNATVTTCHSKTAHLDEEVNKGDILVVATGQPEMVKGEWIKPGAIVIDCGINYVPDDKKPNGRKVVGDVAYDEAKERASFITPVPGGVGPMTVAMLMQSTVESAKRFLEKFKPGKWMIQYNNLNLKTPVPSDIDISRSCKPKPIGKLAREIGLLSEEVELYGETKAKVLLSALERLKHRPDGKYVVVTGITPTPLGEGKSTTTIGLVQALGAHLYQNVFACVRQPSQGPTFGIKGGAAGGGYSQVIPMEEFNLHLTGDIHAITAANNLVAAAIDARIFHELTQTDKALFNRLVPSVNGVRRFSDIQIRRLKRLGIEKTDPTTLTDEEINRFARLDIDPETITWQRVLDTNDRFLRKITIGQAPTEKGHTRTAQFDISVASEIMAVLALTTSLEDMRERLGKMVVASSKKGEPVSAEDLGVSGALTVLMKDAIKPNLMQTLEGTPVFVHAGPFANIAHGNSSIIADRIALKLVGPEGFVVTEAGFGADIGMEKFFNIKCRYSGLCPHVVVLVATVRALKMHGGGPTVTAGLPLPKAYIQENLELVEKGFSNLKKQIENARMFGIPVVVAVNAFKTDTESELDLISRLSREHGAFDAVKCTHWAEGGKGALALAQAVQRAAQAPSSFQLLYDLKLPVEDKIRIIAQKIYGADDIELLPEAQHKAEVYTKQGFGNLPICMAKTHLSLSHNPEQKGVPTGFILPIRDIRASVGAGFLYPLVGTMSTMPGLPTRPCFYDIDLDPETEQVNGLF
# Chain of UniProt Q9Y217 (Q9Y217 whole entry, looked up): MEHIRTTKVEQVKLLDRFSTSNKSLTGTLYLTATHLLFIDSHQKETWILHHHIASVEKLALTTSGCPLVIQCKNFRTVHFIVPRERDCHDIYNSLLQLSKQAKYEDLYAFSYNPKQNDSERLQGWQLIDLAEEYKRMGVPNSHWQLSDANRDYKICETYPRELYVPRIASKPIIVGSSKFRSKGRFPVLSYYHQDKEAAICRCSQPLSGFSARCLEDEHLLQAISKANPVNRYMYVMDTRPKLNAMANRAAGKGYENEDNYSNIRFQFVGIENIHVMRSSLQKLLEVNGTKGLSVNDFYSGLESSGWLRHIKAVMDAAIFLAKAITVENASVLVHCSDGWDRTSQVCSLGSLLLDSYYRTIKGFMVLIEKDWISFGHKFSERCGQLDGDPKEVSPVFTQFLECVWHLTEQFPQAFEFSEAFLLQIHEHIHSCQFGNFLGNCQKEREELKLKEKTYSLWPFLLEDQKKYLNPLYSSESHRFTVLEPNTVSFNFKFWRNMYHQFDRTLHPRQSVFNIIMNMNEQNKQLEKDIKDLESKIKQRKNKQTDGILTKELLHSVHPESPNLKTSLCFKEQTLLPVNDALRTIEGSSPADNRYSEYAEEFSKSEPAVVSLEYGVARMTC
# Chain of UniProt P53667 (P53667 whole entry, looked up): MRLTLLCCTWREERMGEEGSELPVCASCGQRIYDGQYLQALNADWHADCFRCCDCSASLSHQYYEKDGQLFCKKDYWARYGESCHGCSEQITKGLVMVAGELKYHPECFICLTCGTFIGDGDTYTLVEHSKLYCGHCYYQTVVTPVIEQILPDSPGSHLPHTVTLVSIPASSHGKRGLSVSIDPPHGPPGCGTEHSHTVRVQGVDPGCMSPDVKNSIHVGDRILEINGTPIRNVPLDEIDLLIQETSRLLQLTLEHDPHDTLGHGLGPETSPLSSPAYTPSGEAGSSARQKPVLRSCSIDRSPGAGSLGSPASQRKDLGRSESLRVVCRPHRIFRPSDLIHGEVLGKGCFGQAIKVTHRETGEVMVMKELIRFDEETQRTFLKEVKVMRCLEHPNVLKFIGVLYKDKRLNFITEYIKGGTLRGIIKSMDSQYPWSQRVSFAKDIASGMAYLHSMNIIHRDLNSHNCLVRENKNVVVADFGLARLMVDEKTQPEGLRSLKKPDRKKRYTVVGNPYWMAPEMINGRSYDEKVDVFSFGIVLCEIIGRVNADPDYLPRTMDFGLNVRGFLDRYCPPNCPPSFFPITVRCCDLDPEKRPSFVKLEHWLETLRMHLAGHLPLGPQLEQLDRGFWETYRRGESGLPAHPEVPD
# Chain of UniProt P48059 (P48059 whole entry, looked up): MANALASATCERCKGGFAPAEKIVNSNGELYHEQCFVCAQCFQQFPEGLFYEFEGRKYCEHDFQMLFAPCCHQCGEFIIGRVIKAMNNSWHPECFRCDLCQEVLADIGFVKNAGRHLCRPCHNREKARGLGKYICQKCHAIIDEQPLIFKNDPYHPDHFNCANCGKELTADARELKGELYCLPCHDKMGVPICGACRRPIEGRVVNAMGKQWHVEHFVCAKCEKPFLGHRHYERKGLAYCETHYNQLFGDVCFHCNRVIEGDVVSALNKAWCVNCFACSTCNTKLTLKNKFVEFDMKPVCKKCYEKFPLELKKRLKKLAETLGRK
target,measurement,setting,value
MAP2K6_P52564_216_TIDAGCK (UniProt P52564),probe-labelled cysteine peptide fold change,10 µM,-0.048
same,probe-labelled cysteine peptide fold change,50 µM,0.239
MYCBP2_O75592_3263_QAHPGCGR (UniProt O75592),probe-labelled cysteine peptide fold change,10 µM,0.0855
same,probe-labelled cysteine peptide fold change,50 µM,0.00399
LIMS1_P48059_240+252_GLAYCETHYNQLFGDVCFHCNR (UniProt P48059),probe-labelled cysteine peptide fold change,10 µM,0.0277
same,probe-labelled cysteine peptide fold change,50 µM,0.118
MMTAG2_Q9BU76_103_EDFAEVCKR (UniProt Q9BU76),probe-labelled cysteine peptide fold change,10 µM,-0.168
same,probe-labelled cysteine peptide fold change,50 µM,-0.321
MKI67_P46013_643_SQHDILQMICSK (UniProt P46013),probe-labelled cysteine peptide fold change,10 µM,-0.612
same,probe-labelled cysteine peptide fold change,50 µM,-2.28
LRR1_Q96L50_5_LHCEVEVISR (UniProt Q96L50),probe-labelled cysteine peptide fold change,10 µM,-0.12
same,probe-labelled cysteine peptide fold change,50 µM,0.0535
MYCBP2_O75592_3241_DTICELCGESHPYPVTYHMR (UniProt O75592),probe-labelled cysteine peptide fold change,10 µM,-0.0846
same,probe-labelled cysteine peptide fold change,50 µM,-0.18
MRC2_Q9UBG0_187_IYGSEEDLCALPYHEVYTIQGNSHGKPCTIPFK (UniProt Q9UBG0),probe-labelled cysteine peptide fold change,10 µM,-0.0343
same,probe-labelled cysteine peptide fold change,50 µM,-0.784
MAP4K1_Q92918_335_SSSLGIPDADCCR (UniProt Q92918),probe-labelled cysteine peptide fold change,10 µM,-0.294
same,probe-labelled cysteine peptide fold change,50 µM,-1.09
MTMR6_Q9Y217_214_CLEDEHLLQAISK (UniProt Q9Y217),probe-labelled cysteine peptide fold change,10 µM,-0.103
same,probe-labelled cysteine peptide fold change,50 µM,-0.217
MYBBP1A_Q9BQG0_890_RYCHDLGER (UniProt Q9BQG0),probe-labelled cysteine peptide fold change,10 µM,0.104
same,probe-labelled cysteine peptide fold change,50 µM,0.125
MTHFD1_P11586_236_GEWIKPGAIVIDCGINYVPDDK (UniProt P11586),probe-labelled cysteine peptide fold change,10 µM,0.183
same,probe-labelled cysteine peptide fold change,50 µM,0.298
LIMK1_P53667_84_YGESCHGCSEQITK (UniProt P53667),probe-labelled cysteine peptide fold change,10 µM,0.0187
same,probe-labelled cysteine peptide fold change,50 µM,-0.262
MTMR14_Q8NCE2_131_FVCPVILFK (UniProt Q8NCE2),probe-labelled cysteine peptide fold change,10 µM,-0.00849
same,probe-labelled cysteine peptide fold change,50 µM,-0.0865
